Bioassay records from PubChem BioAssay.
CHO-K1 Ca PAM = M1 PAM counterscreen hit in parental CHO-K1 cells; ATP EC20, Fluo-8 calcium fluorescence; 0% at ATP EC20, 100% at ATP max; activation, % at 3 µM; actives 0.02% (n = 360,000);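 active = activation above the run cutoff, the mean activation of all test compounds plus 3 SD, cut at about 40% in these data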;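 also: peak over basal fluorescence ratio in a 140 s read after ATP addition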
CHO-K1 Ca ag = nonselective activator or artifact in parental CHO-K1 cells | activation, % at 3 µM | Fluo-8 calcium fluorescence; scaled to maximal ATP response, vehicle zero | actives 0.48% (n = 360,000); in the data active = activation above about 15%;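 also: untransfected CHO-K1 host cells lacking M1 receptor as counterscreen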
CHRM1 antagonist = blocks human M1 muscarinic receptor. P11229. CHO-K1 hM1, Fluo-8 calcium fluorescence, ACh EC80 antagonist. inhibition, % at 3 µM. actives 1.3% (n = 360,000);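 active = percent inhibition above its own plate's cutoff, namely the mean of that plate's compound wells plus 3 SD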;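 also: peak over basal fluorescence ratio during 140 s after agonist addition; 0% = ACh EC80 plus DMSO and 100% = DMSO alone without agonist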
Target sequence (P11229 whole entry, looked up): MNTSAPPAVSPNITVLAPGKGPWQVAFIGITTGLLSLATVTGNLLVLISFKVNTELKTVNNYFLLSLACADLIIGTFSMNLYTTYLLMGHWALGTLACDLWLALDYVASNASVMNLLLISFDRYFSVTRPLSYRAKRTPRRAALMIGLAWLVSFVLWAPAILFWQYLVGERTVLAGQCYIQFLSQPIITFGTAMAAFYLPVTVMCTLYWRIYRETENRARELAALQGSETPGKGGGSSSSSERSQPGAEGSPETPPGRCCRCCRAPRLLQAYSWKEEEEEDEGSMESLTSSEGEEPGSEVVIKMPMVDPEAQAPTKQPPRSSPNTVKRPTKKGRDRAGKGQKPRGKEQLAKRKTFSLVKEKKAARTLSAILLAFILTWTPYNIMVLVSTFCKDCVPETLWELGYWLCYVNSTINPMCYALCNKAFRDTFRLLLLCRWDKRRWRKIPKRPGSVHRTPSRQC
CHRM1 PAM = positive allosteric modulators of human M1 muscarinic receptor. P11229. CHO-K1 hM1, Fluo-8 calcium fluorescence, ACh EC20; 0% = ACh EC20, 100% = maximal ACh. activation, % at 3 µM. actives 0.088% (n = 360,000). AID 588819; in the data active = activation above about 19%, passing the limit was not always enough
CHRM1 agonist = human M1 muscarinic receptor agonism | P11229 | CHO-K1 hM1, Fluo-8 calcium fluorescence, agonist mode; 0% DMSO, 100% acetylcholine EC100 | activation, % at 3 µM | actives 0.33% (n = 360,000);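 active = activation above the run's mean compound activation plus 3 SD, cut at about 16% in these data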;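 also: peak over basal fluorescence ratio within a 140 s kinetic read after compound addition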
CHO-K1 Ca antag = nonselective inhibitor or artifact in parental CHO-K1 cells | actives 0.6% (n = 360,000) | ATP-induced calcium, Fluo-8 fluorescence | inhibition, % at 3 µM;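 active = inhibition above a per-plate cutoff, the plate's mean sample inhibition plus 3 SD, cut at about 24% in these data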;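 also: 0% = DMSO plus EC80 ATP and 100% = DMSO alone without ATP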
The depositor's hits bear a star. Sampled rows, rich in hits. Any-hit rate of the full collection: about 2.3%.

SMILES	CHO-K1 Ca PAM	CHO-K1 Ca ag	CHRM1 antagonist	CHRM1 PAM	CHRM1 agonist	CHO-K1 Ca antag
Cc1cccc(N2C(=O)CC(N3CCN(Cc4ccc5c(c4)OCO5)CC3)C2=O)c1 (centres undefined)	-5	0	35*	-13	-6	20
O=C(NC(c1ccc(-c2ccccc2)cc1)c1cnccn1)C1CCN(Cc2cccs2)CC1 (centres undefined)	-5	2	12	-3	-5	24*
O=C(CCCN1CCC(O)(c2cccc(C(F)(F)F)c2)CC1)c1ccc(F)cc1	17	5	-2	-4	8	-9
Cc1ccc(S(=O)(=O)CC(c2ccccc2)N2CCCCC2)cc1 (centres undefined)	-16	-1	9	-7	-4	27*
Cc1cc(C)nc(NC(=O)c2cc(Br)ccc2Cl)n1	24	2	-8	7	-5	-18
CCOC(=O)C1(CCOc2ccccc2)CCN(Cc2ccc(NC(C)=O)cc2)CC1	-13	1	4	-9	-9	-1
Cc1cc(Br)cn2c(Cc3ccccc3)c(-c3ccc(C#N)cc3)nc12	-5	0	-17	-5	-6	-6
COC(=O)c1sccc1NC(=O)Nc1ccc(Cl)c(Cl)c1	-7	1	30	-8	-1	29*
COCc1cc(C)nc(SCC(=O)Nc2ccc3c(c2)n(C)c(=O)n3C)c1C#N	-5	0	-2	4	0	7
O=[N+]([O-])c1cc2c(c([N+](=O)[O-])c1)Nc1ccccc1O2	0	17*	-5	-1	5	12
OC(C#CCCN1CCCCC1)(c1ccccc1)C1CCCCC1 (centres undefined)	1	1	97*	-25	-7	0
Cc1cc(C)c2nc(N3CCC(C(=O)N4CCCC4)CC3)sc2c1	1	0	37*	-23	-8	-19
CC[N+](CC)(CC#Cc1ccccc1)CC(=O)c1ccc(Cl)cc1	4	1	35*	-25	-12	-6
COc1cc(C=NN2CCCCC2)cc(OC)c1OC	7	0	5	-8	25*	0
COc1ccc2cc(C#N)c(SCC(=O)NNC(=O)Cc3ccccc3)nc2c1	15	0	-1	1	-5	-2
C/C(=N\NC(=S)NC(C)C)c1ccc(Cl)s1	-3	0	81*	-24	-10	7
COc1ccc(NC(=O)CN2CCN(CC(=O)Nc3ccccc3Cl)CC2)c(OC)c1	19	1	-10	6	-2	-22
CCOc1ccccc1C1C(C(N)=O)=C(C)Nc2nc(CCCO)nn21 (centres undefined)	-9	0	-4	5	3	27*
CN(Cc1ccccc1)C(=O)c1ccc(NC(=O)Cc2cccc(NC(=O)C3CCCN(C(=O)C4CCCC4)C3)c2)cc1 (centres undefined)	-5	0	4	-5	-9	-3
FC(F)(F)C(F)(F)C(F)(F)c1nc2nc(Cl)c(Cl)nc2[nH]1	-11	0	-9	1	2	2
CCOC(=O)c1c(OCCO)nn(-c2ccc(Cl)cc2)c1N	-18	3	7	-9	-2	33*
CCC(C)N1CCN(S(=O)(=O)c2ccc3ccccc3c2)CC1 (centres undefined)	8	-1	-3	2	-8	3
Cc1ccc(S(=O)(=O)N2CCOC2CNC(=O)C(=O)NCc2cccnc2)cc1 (centres undefined)	-10	2	-3	2	-7	36*
Cc1ccc(S(=O)(=O)N2CCC(C(=O)OCC(=O)N(C)C3CCCCC3)CC2)cc1C	-19	1	-7	2	-4	8
C[C@@H]1CN([C@@H](C)CO)C(=O)c2cc(-c3ccncc3)cnc2O[C@H]1CN(C)C(=O)c1cccc(F)c1	4	0	-12	4	-6	2
SMILES	CHO-K1 Ca PAM	CHO-K1 Ca ag	CHRM1 antagonist	CHRM1 PAM	CHRM1 agonist	CHO-K1 Ca antag
Cc1ccc(C(=O)OCC(=O)N2CCNC2=O)c(C)c1	5	0	-9	14	1	6
CC(CNC(=O)CCS(=O)(=O)c1ccc2c(c1)NC(=O)CO2)c1ccccc1 (centres undefined)	9	1	2	-1	-3	-17
COc1ccc(CCNC(=O)c2ccc(Cl)c(S(=O)(=O)N3CCCC3)c2)cc1	0	16*	5	-9	0	-6
O=C(Nc1ccc(S(=O)(=O)N2CCCCC2)cc1)c1ccc(CN2CCc3ccccc3C2)cc1	-4	0	27	-12	-4	33*
OCC[C@H]1C[C@H](O)[C@@H](O)[C@]2(OCCc3ccccc32)O1	-2	0	1	1	-3	6
Cc1noc(C)c1COc1ccc(C(=O)Nc2cccnc2)cc1	2	1	71*	-26	-8	-11
O=S(=O)(NCCCCCNS(=O)(=O)c1ccccc1)c1ccccc1	-9	4	-11	-5	4	24*
N#C/C(=C\c1ccc(O)c([N+](=O)[O-])c1)c1nc2ccccc2s1	-10	14	18	-10	2	29*
COc1ccc(C(c2nnnn2-c2ccc3c(c2)OCCO3)N2CCN(C/C=C/c3ccccc3)CC2)cc1 (centres undefined)	-6	0	94*	-26	-6	7
O=C(COc1ccccc1Cl)c1ccc[nH]1	9	2	29*	-5	-11	8
CCCOc1ccc(C(=O)N2CCCC2C(=O)O)cc1 (centres undefined)	14	0	-24	28*	3	-31
COc1ccc(/C=C/C(=O)OCC(=O)NC2CCCC2)cc1OC	-6	0	-1	0	0	1
CCN(CC)S(=O)(=O)c1cc(NC(=O)c2ccc(Br)s2)ccc1C	-6	3	9	-15	-3	36*
NC(=O)CC(NC(=O)Cc1cccc2ccccc12)c1ccc(NC2CCN(Cc3ccccc3)CC2)c([N+](=O)[O-])c1 (centres undefined)	3	0	11	-14	-14	4
OCC1(Cc2ccc(Cl)cc2)CCN(Cc2ccc(Oc3ncccn3)cc2)CC1	10	1	44*	-32	-14	-12
CCC1CN(C(=O)N2CCC(C(=O)NCc3cc(OC)c(OC)c(OC)c3)CC2)c2ccccc2O1 (centres undefined)	12	1	7	-5	-4	-14
O=C(NC(=S)NNC(=O)c1ccccc1O)c1ccc(F)cc1	6	30*	2	-9	33*	0
